This is an account of results in PubChem BioAssay (NCATS).

Structures are written as SMILES. Inconclusive results are not listed. More than one record can exist for a structure, and the calls need not agree. Active and inactive are the calls of the source. Unless noted, calls come from the whole dose curve; as a rule, active = well fitted curve in the direction sought with a large enough effect; inconclusive = small, poorly fitted or top-dose-only effect, or another doubt; inactive = no such curve, though single readings can be large; an effect the other way counts as inactive or inconclusive. Starred links: 1 amine or outer side, 2 acyl side, 3 side chain; linkers in the order of their positions; H or OH if unused. Positions of bridges follow the written chain, without caps; N, C: chain ends. Non-standard residues stand in square brackets, D forms with d. Residues, ends and D or L forms follow the SMILES beside them. *: point of attachment. X4 = NC1=N[C@@H](O)C[C@H]([C@H](N[*:1])C(=O)[*:2])N1; ΔAla(3-NHCONH2) = NC(=O)NC=C(N)C(=O)O; β3hOrn = NCCC[C@H](N)CC(=O)*; Dap = NC[C@H](N)C(=O)O

Chain of Rap guanine nucleotide exchange factor 3 (Homo sapiens) (O95398 whole entry, looked up): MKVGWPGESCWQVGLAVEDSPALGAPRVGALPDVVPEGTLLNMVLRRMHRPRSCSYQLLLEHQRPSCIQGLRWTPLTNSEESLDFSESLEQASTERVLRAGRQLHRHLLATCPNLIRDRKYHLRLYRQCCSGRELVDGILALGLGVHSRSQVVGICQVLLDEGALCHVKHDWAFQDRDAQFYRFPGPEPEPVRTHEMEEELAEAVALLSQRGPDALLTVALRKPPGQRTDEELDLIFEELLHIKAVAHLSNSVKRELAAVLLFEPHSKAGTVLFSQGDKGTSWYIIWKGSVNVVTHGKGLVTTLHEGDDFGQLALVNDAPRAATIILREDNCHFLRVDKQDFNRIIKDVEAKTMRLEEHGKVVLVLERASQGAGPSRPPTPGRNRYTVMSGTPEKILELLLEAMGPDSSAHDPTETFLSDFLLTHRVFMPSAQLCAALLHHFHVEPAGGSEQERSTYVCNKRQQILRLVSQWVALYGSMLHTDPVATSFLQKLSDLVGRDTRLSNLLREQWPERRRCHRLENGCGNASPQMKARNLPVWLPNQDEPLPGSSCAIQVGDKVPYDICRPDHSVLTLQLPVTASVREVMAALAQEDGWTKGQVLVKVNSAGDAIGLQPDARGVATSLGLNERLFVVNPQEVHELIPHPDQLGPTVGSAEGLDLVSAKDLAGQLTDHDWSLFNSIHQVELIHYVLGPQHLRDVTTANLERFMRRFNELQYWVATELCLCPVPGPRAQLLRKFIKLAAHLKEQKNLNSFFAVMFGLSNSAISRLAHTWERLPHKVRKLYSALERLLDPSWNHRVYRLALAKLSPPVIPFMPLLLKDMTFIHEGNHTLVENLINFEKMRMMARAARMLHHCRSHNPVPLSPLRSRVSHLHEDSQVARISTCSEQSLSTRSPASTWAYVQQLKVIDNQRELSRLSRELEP
Chain of Rap guanine nucleotide exchange factor 4 (Homo sapiens) (Q8WZA2 whole entry, looked up): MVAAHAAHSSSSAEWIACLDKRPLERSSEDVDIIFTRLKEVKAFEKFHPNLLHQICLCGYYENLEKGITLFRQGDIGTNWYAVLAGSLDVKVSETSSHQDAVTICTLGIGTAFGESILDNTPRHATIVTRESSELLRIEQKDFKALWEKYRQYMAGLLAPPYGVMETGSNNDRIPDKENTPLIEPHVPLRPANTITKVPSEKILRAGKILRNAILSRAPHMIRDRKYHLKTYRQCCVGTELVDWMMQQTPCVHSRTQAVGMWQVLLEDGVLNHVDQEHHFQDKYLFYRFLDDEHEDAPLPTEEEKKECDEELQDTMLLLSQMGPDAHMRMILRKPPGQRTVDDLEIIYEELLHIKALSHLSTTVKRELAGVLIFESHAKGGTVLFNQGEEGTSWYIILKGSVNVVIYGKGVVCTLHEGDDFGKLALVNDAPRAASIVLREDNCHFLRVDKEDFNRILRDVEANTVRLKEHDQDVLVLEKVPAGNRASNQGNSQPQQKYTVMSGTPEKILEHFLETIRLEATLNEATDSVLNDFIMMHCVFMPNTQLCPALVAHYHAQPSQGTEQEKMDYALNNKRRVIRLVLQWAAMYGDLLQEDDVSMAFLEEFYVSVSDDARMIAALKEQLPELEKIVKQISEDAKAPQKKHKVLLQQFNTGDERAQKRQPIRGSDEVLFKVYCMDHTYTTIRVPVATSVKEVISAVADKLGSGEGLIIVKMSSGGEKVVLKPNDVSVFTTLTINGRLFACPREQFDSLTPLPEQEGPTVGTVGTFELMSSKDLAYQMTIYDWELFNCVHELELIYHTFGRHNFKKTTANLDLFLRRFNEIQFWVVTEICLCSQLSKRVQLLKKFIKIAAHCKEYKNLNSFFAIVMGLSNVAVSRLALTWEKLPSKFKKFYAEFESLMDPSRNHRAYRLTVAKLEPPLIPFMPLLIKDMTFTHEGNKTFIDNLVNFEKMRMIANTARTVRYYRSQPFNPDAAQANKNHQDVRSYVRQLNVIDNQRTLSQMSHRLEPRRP
Chain of Cytochrome P450 2D6 (Homo sapiens) (P10635 whole entry, looked up): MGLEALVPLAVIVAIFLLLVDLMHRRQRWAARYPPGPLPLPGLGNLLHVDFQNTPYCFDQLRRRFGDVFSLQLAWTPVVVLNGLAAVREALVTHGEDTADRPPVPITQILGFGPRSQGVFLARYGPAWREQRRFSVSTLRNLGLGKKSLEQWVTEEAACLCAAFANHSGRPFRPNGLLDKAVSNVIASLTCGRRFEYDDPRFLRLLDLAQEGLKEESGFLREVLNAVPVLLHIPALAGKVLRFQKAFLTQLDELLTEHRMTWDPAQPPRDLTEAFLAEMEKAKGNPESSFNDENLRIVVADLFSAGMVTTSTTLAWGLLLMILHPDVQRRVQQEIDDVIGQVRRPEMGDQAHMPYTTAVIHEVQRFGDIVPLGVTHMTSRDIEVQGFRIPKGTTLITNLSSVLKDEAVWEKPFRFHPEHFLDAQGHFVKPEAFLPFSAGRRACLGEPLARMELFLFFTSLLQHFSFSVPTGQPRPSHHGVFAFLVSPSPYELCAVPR

Test system in one assay: not listed separately
Put plainly: Primary qHTS for small molecule stabilizers of the endoplasmic reticulum resident proteome: Secreted ER Calcium Modulated Protein (SERCaMP) assay (AID 1508630). Note: % is set by controls: 0 for no effect and ±100 for the full control effect. Particulars: SH-SY5Y GLuc-SERCaMP (Gaussia luciferase released on ER calcium loss) secretion, thapsigargin, luminescence; series mostly up to 38.4 µM; activity change, negative = inhibition: at the top concentration. The procedure, abridged:
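The SH-SY5Y reporter protocol was run at 3 concentrations up to 38.3 uM (primary) or 11 concentrations (follow-up): 16 h compound, 100 nM thapsigargin for 4 h, then extracellular luciferase luminescence.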
A general note: In qHTS, concentration-response curves come from the screen itself.
On to `CN=C1N[C@H](c2ccccc2)N(c2ccccc2)S1`, for which the “activity change, negative = inhibition” value was 0.24% (inactive).

For `N#Cc1cccc(NC(=O)N2CC[C@@]3(CCCN(C(=O)c4cccc(F)c4)C3)C2)c1`, the “activity change, negative = inhibition” value was 27% (inactive).

Regarding `COc1cc(/C=C/C(=O)/C=C(O)/C=C/c2ccc(O)c(OC)c2)ccc1O`, the “activity change, negative = inhibition” value was -26.2% (inactive).

As for `CC[C@@H]1Cn2c(c3nc(-c4ccccc4)nc-3n(C)c2=O)N1`, the “activity change, negative = inhibition” value is -8.39% (inactive).

In the case of `CCCC[P+](CCCC)(CCCC)Cc1ccc(NC(=O)[C@@H](Cc2ccc3ccccc3c2)NC(=NC2CCCCC2)NC2CCCCC2)cc1`, the “activity change, negative = inhibition” value was 49% (inactive).

For the molecule `C/C(=C\COc1cc(=O)[nH]c2ccccc12)CCC(O)C(C)(C)O` (stereo unspecified), the “activity change, negative = inhibition” value is -22.4% (inactive).

In the case of `N#CCCn1c(=O)c(-c2ccc(F)cc2)nc2cnc(Oc3cccc(Cl)c3)nc21`, the “activity change, negative = inhibition” value was 46.3% (inactive).

For `O=C(c1ccncc1)N1CCC2(CC1)CCN(c1ccncc1)CC2`, the “activity change, negative = inhibition” value is -9.97% (inactive).

On to `N[C@@H](C(=O)O)c1ccc(O)c(C(=O)O)c1`, for which the “activity change, negative = inhibition” value was -12.4% (inactive).

As to `COc1ccc2[nH]cc(CCNc3nc(-c4ccc(C(=O)N(C)C)cc4)nc4ccccc34)c2c1`, the “activity change, negative = inhibition” value was -27.6% (inactive).

In the case of `Cc1cc(C)c(S(=O)(=O)Nc2ccccc2C(F)(F)F)c(C)c1`, the “activity change, negative = inhibition” value was -28.5% (inactive).

Turning to `CCCNC(=O)N1N=C(c2ccc(N)cc2)c2cc3c(cc2[C@H]1C)OCO3`, the “activity change, negative = inhibition” value was -0.549% (inactive).

`NCCC[C@H](N)CC(=O)N[C@H]1CNC(=O)[C@H]([C@H]2C[C@H](O)N=C(N)N2)NC(=O)C(=CNC(N)=O)NC(=O)[C@H](CO)NC(=O)[C@H](CO)NC1=O` (β3hOrn-[Dap]SS[ΔAla(3-NHCONH2)][X4]; lactam 1-C): the “activity change, negative = inhibition” value was -20.6% [at 13 µM] (inactive).

For the molecule `O=C(CCCc1ccc(-c2ccccc2F)cc1)Nc1ccc(O)cc1`, the “activity change, negative = inhibition” value was 16.3% (inactive).

Turning to `O=C(c1cnccn1)N1CCC2(CCCN(Cc3ccncc3)C2)CC1`, the “activity change, negative = inhibition” value is 6.94% (inactive).

For the molecule `CC(C)CN1CCCC2(CCN(C(=O)c3ccco3)CC2)C1`, the “activity change, negative = inhibition” value was 35% (inactive).

In the case of `C=CCNC(=O)c1cc([N+](=O)[O-])cc2c(=O)[nH]c(Nc3ccc(Cl)c(Cl)c3)nc12`, the “activity change, negative = inhibition” value is -10.1% (inactive).

For `CCCCCCCNS(=O)(=O)c1cccc2c(Cl)cccc12`, the “activity change, negative = inhibition” value is -22.2% (inactive).

As for `O=[N+]([O-])c1cccc2c[nH]nc12`, the “activity change, negative = inhibition” value was -21.2% (inactive).

For the molecule `COc1cc2c(cc1OC)C(=O)Cc1ccc3c(c1CN(C)CC2)OCO3`, the “activity change, negative = inhibition” value is 25.6% (inactive).

Turning to `CC(C)NC(=O)N1CC[C@@]2(CCCN(C(=O)c3ccco3)C2)C1`, the “activity change, negative = inhibition” value is 27.7% (inactive).

As to `CC(C)(C)c1cc(C(=O)/C=C/c2ccc(C(=O)O)cc2)cc(C(C)(C)C)c1`, the “activity change, negative = inhibition” value is -15.5% (inactive).

A further assay concerns the target Cytochrome P450 2D6 (Homo sapiens) (UniProt P10635). Description: Cytochrome P450 family 2 subfamily D member 6 (CYP2D6) small molecule antagonists: luciferase biochemical (cell-free) qHTS assay (AID 1645840; active = well fitted curve in the direction sought with a large enough effect in the repeat runs; an effect the other way counts as inactive or inconclusive; note: % is set by controls: 0 for no effect and ±100 for the full control effect; nearly all actives have a fitted effect of over 55% in size). Conditions: P450-Glo CYP2D6 enzyme, luciferin luminescence, 1 h; series mostly up to 57.4 µM; activity change, negative = inhibition: at the top concentration. The procedure, abridged: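 P450-Glo CYP2D6 system: proluciferin substrate converted by enzyme to luciferin, read by luminescence proportional to activity. Enzyme-substrate mix with compound 10 min at room temperature, then NADPH regeneration 1 h before detection reagent.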
Turning to `CCCCCC/C=C\CCCCCCCc1cccc(O)c1C(=O)O`, the “activity change, negative = inhibition” value is -25.6% (inactive).

As to `COC(=O)c1c(C)cc(OC(=O)c2c(C)cc(O)c(C=O)c2O)c(C)c1O`, the “activity change, negative = inhibition” value was -4.14% (inactive).

For the molecule `NC(Cc1ccc(O)c(O)c1)C(=O)O` (stereo unspecified), the “activity change, negative = inhibition” value was -7.32% (inactive).

The next assay deals with Rap guanine nucleotide exchange factor 3 (Homo sapiens) (UniProt O95398). Put plainly: Confirmatory qHTS for antagonist of cAMP-regulated guanine nucleotide exchange factor 3 (EPAC1) (AID 1645880).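 For activity, negative = inhibition: plate controls were DMSO only for no effect and full effect of the ATA control for full effect.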 Note: nearly all actives have a fitted effect of over 55% in size. Note: potency is the fitted concentration of half-maximal effect. Particulars: EPAC1 Rap1B-BODIPY-GDP exchange, fluorescence; series mostly up to 115 µM; activity, negative = inhibition: at the top concentration. In a few lines:
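Released BODIPY-GDP fluoresces less than Rap1-bound BODIPY-GDP; the signal is followed at 480/540 nm at 5-min intervals over 30 min, after 5 min at room temperature. Reactions contain 100 nM EPAC1, 250 nM RAP1B-BODIPY-GDP and 50 uM GDP; results are normalized to ATA and DMSO.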
Take `COc1ccc2[nH]cc(CCNc3ncnc4ccc(-c5ccc6c(c5)OCO6)cc34)c2c1`: the “activity, negative = inhibition” value is 1.11% (inactive).

Consider `COc1cccc(-c2cc(NCCc3c[nH]c4ccc(OC)cc34)ncn2)c1`, for which the “activity, negative = inhibition” value was 13.4% (inactive).

`COc1ccccc1CNc1ncnc2ccc(-c3ccccc3C#N)cc12`: the “activity, negative = inhibition” value is -6.09% (inactive).

For `Cc1ccccc1-c1ccc2ncnc(N(C)C)c2c1`, the “activity, negative = inhibition” value was -12.3% (inactive).

In the case of `C=CCc1ccc(OC(=O)c2ccccc2)c(OC)c1`, the Potency entry was “inactive”.

As to `CN(Cc1ccco1)c1ncnc2ccc(-c3ccc4c(c3)OCO4)cc12`, the “activity, negative = inhibition” value is -19.4% (inactive).

With `NC(Cc1ccc(O)c(O)c1)C(=O)O` (stereo unspecified), the Potency is 1.4 µM (active).

With `COc1cc2ccc(=O)oc2cc1O`, the “activity, negative = inhibition” value is 7.01% (inactive).

As to `COc1ccc2[nH]cc(CCNc3ncnc4ccc(-c5ccccc5C#N)cc34)c2c1`, the “activity, negative = inhibition” value was 0.899% (inactive).

The next assay has the same target. Put plainly: Confirmatory qHTS for agonist of cAMP-regulated guanine nucleotide exchange factor 3 (EPAC1) (AID 1645881).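 Note: EPAC1 catalysed release of BODIPY-GDP from Rap1B seen as fluorescence loss; 100% = effect of cAMP agonist control; nearly all actives have a fitted effect of over 75% in size.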 Particulars: EPAC1 Rap1B BODIPY-GDP exchange fluorescence; series mostly up to 154 µM; activation: at the top concentration.
As to `COc1ccc2[nH]cc(CCNc3ncnc4ccc(-c5ccc6c(c5)OCO6)cc34)c2c1`, the “activation” value was 10.2% (inactive).

For `COc1cccc(-c2cc(NCCc3c[nH]c4ccc(OC)cc34)ncn2)c1`, the “activation” value was 3.95% (inactive).

In the case of `COc1ccccc1CNc1ncnc2ccc(-c3ccccc3C#N)cc12`, the “activation” value is 3.92% (inactive).

On to `Cc1ccccc1-c1ccc2ncnc(N(C)C)c2c1`, for which the “activation” value is 7.69% (inactive).

Consider `C=CCc1ccc(OC(=O)c2ccccc2)c(OC)c1`, for which the Potency entry was “inactive”.

For the molecule `CN(Cc1ccco1)c1ncnc2ccc(-c3ccc4c(c3)OCO4)cc12`, the Potency entry is “inactive”.

Turning to `NC(Cc1ccc(O)c(O)c1)C(=O)O` (stereo unspecified), the “activation” value was -3.59% (inactive).

Take `COc1cc2ccc(=O)oc2cc1O`: the “activation” value is 4.96% (inactive).

Turning to `COc1ccc2[nH]cc(CCNc3ncnc4ccc(-c5ccccc5C#N)cc34)c2c1`, the “activation” value was 9.88% (inactive).

Another assay concerns the target Rap guanine nucleotide exchange factor 4 (Homo sapiens) (UniProt Q8WZA2). Put plainly: Confirmatory qHTS for agonist of cAMP-regulated guanine nucleotide exchange factor 4 (EPAC2) (AID 1645884).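 Note: nucleotide exchange releases bodipy-GDP from Rap1 and this lowers its fluorescence; % is set by controls: 0 for no effect and ±100 for the full control effect; nearly all actives have a fitted effect of over 65% in size.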 Conditions: EPAC2 GEF activity, Rap1B-BODIPY-GDP fluorescence; series mostly up to 154 µM; activation: at the top concentration.
For `COc1ccc2[nH]cc(CCNc3ncnc4ccc(-c5ccc6c(c5)OCO6)cc34)c2c1`, the “activation” value was 13.4% (inactive).

On to `COc1cccc(-c2cc(NCCc3c[nH]c4ccc(OC)cc34)ncn2)c1`, for which the “activation” value is 6.46% (inactive).

For `COc1ccccc1CNc1ncnc2ccc(-c3ccccc3C#N)cc12`, the “activation” value is -1.78% (inactive).

Turning to `Cc1ccccc1-c1ccc2ncnc(N(C)C)c2c1`, the “activation” value is 13.5% (inactive).

With `C=CCc1ccc(OC(=O)c2ccccc2)c(OC)c1`, the Potency result was “inactive”.

For the molecule `CN(Cc1ccco1)c1ncnc2ccc(-c3ccc4c(c3)OCO4)cc12`, the Potency entry was “inactive”.

In the case of `NC(Cc1ccc(O)c(O)c1)C(=O)O` (stereo unspecified), the “activation” value is -3.16% (inactive).

In the case of `COc1cc2ccc(=O)oc2cc1O`, the “activation” value is 9.53% (inactive).

Consider `COc1ccc2[nH]cc(CCNc3ncnc4ccc(-c5ccccc5C#N)cc34)c2c1`, for which the “activation” value is 13.2% (inactive).

The target is the same in the next assay. Description: Confirmatory qHTS for antagonist of cAMP-regulated guanine nucleotide exchange factor 4 (EPAC2) (AID 1645885). For activity change, negative = inhibition: % is set by controls: 0 for no effect and ±100 for the full control effect. Note: nearly all actives have a fitted effect of over 25% in size. Note: potency is the fitted concentration of half-maximal effect. Particulars: EPAC2 Rap1B-BODIPY-GDP exchange fluorescence, biochemical; series mostly up to 114 µM; activity change, negative = inhibition: at the top concentration.
As to `COc1ccc2[nH]cc(CCNc3ncnc4ccc(-c5ccc6c(c5)OCO6)cc34)c2c1`, the “activity change, negative = inhibition” value is 6.42% (inactive).

Consider `COc1cccc(-c2cc(NCCc3c[nH]c4ccc(OC)cc34)ncn2)c1`, for which the “activity change, negative = inhibition” value was 13.8% (inactive).

For `COc1ccccc1CNc1ncnc2ccc(-c3ccccc3C#N)cc12`, the “activity change, negative = inhibition” value is -13% (inactive).

On to `Cc1ccccc1-c1ccc2ncnc(N(C)C)c2c1`, for which the “activity change, negative = inhibition” value is -49.5% (inactive).

Consider `C=CCc1ccc(OC(=O)c2ccccc2)c(OC)c1`, for which the activity change, negative = inhibition was -4.91% [at 12.7 µM] (inactive).

On to `CN(Cc1ccco1)c1ncnc2ccc(-c3ccc4c(c3)OCO4)cc12`, for which the Potency was 13.9 µM (active) and inactive.

For the molecule `NC(Cc1ccc(O)c(O)c1)C(=O)O` (stereo unspecified), the Potency is 44.1 µM (active).

Regarding `COc1cc2ccc(=O)oc2cc1O`, the “activity change, negative = inhibition” value was -2.78% (inactive).

With `COc1ccc2[nH]cc(CCNc3ncnc4ccc(-c5ccccc5C#N)cc34)c2c1`, the “activity change, negative = inhibition” value is 1.26% (inactive).
